Screening data as filed in PubChem.
Rv3671c protease – inhibitors of M. tuberculosis serine protease Rv3671c | P9WHR9 | inhibition, % at 5.96 µM | 320,000 tested, 0.048% active | AID 2606; in the data active means inhibition above about 38%;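 further: extracellular domain of Rv3671c used as enzyme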
GDH-TPI counter-1 – GDH-TPI coupled enzyme inhibition counter-screen | 360,000 tested, 1.2% active | GDH-TPI coupled enzyme counterscreen, NADH absorbance | inhibition, % at 4.8 µM; in the data active means inhibition above about 30%
FBA Mtb inh – inhibits M. tuberculosis FBA enzyme. AID 588726. purified M. tuberculosis FBA, fluorescence read-out. P9WQA3. 360,000 tested, 2.3% active. inhibition, % at 1 µM
Target sequence (P9WQA3 whole entry, looked up): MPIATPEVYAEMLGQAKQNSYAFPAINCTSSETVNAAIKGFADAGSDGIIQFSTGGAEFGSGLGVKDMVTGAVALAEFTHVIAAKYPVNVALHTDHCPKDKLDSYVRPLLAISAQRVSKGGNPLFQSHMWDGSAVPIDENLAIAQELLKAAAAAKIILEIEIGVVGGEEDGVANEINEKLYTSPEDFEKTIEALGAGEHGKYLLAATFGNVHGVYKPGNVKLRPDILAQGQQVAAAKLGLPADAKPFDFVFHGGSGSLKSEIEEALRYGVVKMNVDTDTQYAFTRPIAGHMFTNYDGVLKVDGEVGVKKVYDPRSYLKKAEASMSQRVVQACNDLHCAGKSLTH
FadD28 binding – inhibitors of Mycobacterium tuberculosis FadD28 bisubstrate binding; FadD28 bisubstrate probe binding, fluorescence polarization; inhibition, % at 12.5 µM; 360,000 tested, 0.22% active; AID 588549; in the data active means inhibition above about 8.5%, passing the limit was not always enough
Mtb BioA inh – BioA (M. tuberculosis) enzyme inhibition | purified M. tuberculosis BioA enzyme, plate reader | inhibition, % at 9.99 µM | 360,000 tested, 0.096% active | AID 602481; in the data active means inhibition above about 40%
Mtb FBA inh conf – Mtb FBA inhibition, confirmed | inhibition, % at 1 µM | shares compounds with FBA Mtb inh | purified M. tuberculosis FBA, fluorescence read-out | 5,600 tested, 78% active
GDH-TPI counter-2 – inhibits GDH-TPI coupling enzymes, flagging Mtb FBA hits; shares compounds with FBA Mtb inh; GDH-TPI coupled enzyme counterscreen, fluorescence; inhibition, % at 1 µM; 5,600 tested, 81% active; AID 652141; in the data active means inhibition above about 10%
GDH-TPI DR – inhibits GDH-TPI coupling enzymes in dose response; IC50, µM; AID 652145; 170 tested, 79% active; GDH-TPI coupled enzyme assay, fluorescence, artifact counterscreen; shares compounds with FBA Mtb inh; call rule not given here
Hits are given with their value; i = inactive; nt = not tested or not shown; + = active, no number. Rows were chosen to be rich in hits. Some 3% of all compounds tested hit in one or more screens of this group. Unless noted, no stated cut-off is given here; in the data, active means inhibition above about 27%; inactive means the rest.

SMILES | Rv3671c protease | GDH-TPI counter-1 | FBA Mtb inh | FadD28 binding | Mtb BioA inh | Mtb FBA inh conf | GDH-TPI counter-2 | others
CCN(Cc1ccccc1)C(=O)CN1C(=O)c2ccccc2C1=O | i | i | i | i | i | nt | nt
Cc1oc2cc3oc(=O)c(CC(=O)NCCC(=O)O)c(C)c3cc2c1C | nt | i | i | i | i | nt | nt
COc1ccc(C2CC(=O)Oc3c2c(=O)n(C)c2ccccc32)c(OC)c1OC (stereo unspecified) | i | i | 36.9 | i | nt | i | i
O=C(CN1C(=O)c2ccccc2C1=O)N1CCCCC1 | i | i | i | i | i | nt | nt
O=C(C[C@@H]1CC[C@H]2[C@@H](COC[C@@H](O)CN2Cc2ccccc2)O1)N1CCOCC1 | nt | nt | nt | nt | i | nt | nt
CCC1CN(C(=O)NCc2cccc(OC)c2)c2ccccc2O1 (stereo unspecified) | nt | i | 68 | i | i | i | i
Cc1ccc(-n2c(=O)c(C#N)cc3c(=O)n4cccc(C)c4nc32)cc1 | i | i | 62 | i | i | 138 | 84
O=C1c2cccc3cccc(c23)C(=O)N1CCO | nt | 33 | 51 | i | i | 158 | 162
OC[C@H]1[C@H](c2ccc(-c3ccccc3F)cc2)[C@H]2CN(Cc3ccncc3)CCCCN21 | nt | nt | nt | nt | i | nt | nt
COc1ccc(N2C3=C(C(=O)CC(C)(C)C3)C(c3ccccc3OC)C3=C2CC(C)(C)CC3=O)cc1 | i | i | 50 | i | i | 76 | 60
C[C@H](CO)N1C[C@H](C)[C@@H](CN(C)C(=O)c2ccccc2F)Oc2ncc(Br)cc2C1=O | nt | nt | nt | nt | i | nt | nt
Cc1ccc(C(=O)Nc2nc(C)c(C(=O)N(C)C)s2)o1 | i | i | i | i | i | nt | nt
C[C@@H]1CN([C@@H](C)CO)C(=O)c2ccccc2-c2ccccc2CO[C@@H]1CN(C)C | nt | nt | nt | nt | i | nt | nt
O=C(C[C@@H]1C=C[C@@H](NC(=O)C2CC2)[C@@H](CO)O1)NCCCN1CCOCC1 | nt | nt | nt | nt | i | nt | nt
CCOC(=O)CNC(=O)Nc1nnc(-c2ccc(OCC)cc2)o1 | i | i | 63.1 | i | nt | i | i
Cc1cc(OCC(=O)N2C[C@H]3C[C@@H](C2)c2cccc(=O)n2C3)c2c(C)cc(=O)oc2c1 | i | i | 34 | i | i | + | +
COCC(=O)Nc1ccc2c(c1)[C@H]1C[C@H](CC(=O)NCc3ccccc3)O[C@@H](CO)[C@H]1O2 | nt | nt | nt | nt | i | nt | nt
COc1ccc(-n2c(=S)[nH]c3sc(-c4ccccc4)cc3c2=O)c(OC)c1 | i | i | i | i | i | nt | nt
COCC(=O)N(C)C[C@@H]1Oc2ncc(-c3ccc(C#N)cc3)cc2C(=O)N([C@@H](C)CO)C[C@@H]1C | nt | nt | nt | nt | i | nt | nt
C[C@@H]1CCCCO[C@H](CN(C)C(=O)Nc2ccc(C(F)(F)F)cc2)[C@H](C)CN([C@H](C)CO)C(=O)c2cc(NC(=O)Nc3ccccc3)ccc2O1 | nt | nt | nt | nt | i | nt | nt
Cc1ccc(CN2C(=O)c3ccccc3NC2c2ccccn2)cc1 (stereo unspecified) | i | i | 31 | i | nt | 63 | 51
C[C@H](CO)N1C[C@H](C)[C@H](CN(C)C(=O)c2ccccc2)Oc2ncc(C3=CCCCC3)cc2C1=O | nt | nt | nt | nt | i | nt | nt
CCOC(=O)CCC(NC(=O)c1cncc(O)c1)C(=O)OCC (stereo unspecified) | i | i | i | i | i | nt | nt
Cc1ccn2cc(-c3cccc(NS(C)(=O)=O)c3)nc2c1 | i | i | 37 | i | nt | 60 | 31
CCn1c(-c2sc(-c3ccccc3)nc2C)n[nH]c1=S | i | i | i | i | nt | nt | nt
SMILES | Rv3671c protease | GDH-TPI counter-1 | FBA Mtb inh | FadD28 binding | Mtb BioA inh | Mtb FBA inh conf | GDH-TPI counter-2 | others
Cc1ccc(CNc2ncnc3ccc(-c4ccc(CO)o4)cc23)o1 | nt | i | 81.4 | i | i | i | i
CCCCNc1c(-c2ccc(OC)c(SC(C)CC)c2)nc2ccc(C)cn12 (stereo unspecified) | i | i | 41 | i | i | 74 | 87
COCCNC(=S)N/N=C/c1ccc(N2CCOCC2)cc1 | i | 31.1 | 46.1 | i | i | + | +
Cc1ccccc1-c1ccc2c(c1)O[C@@H](CN(C)C)[C@H](C)CN([C@@H](C)CO)S2(=O)=O | nt | nt | nt | nt | i | nt | nt
Cc1c(OCC(=O)NCc2ccccn2)ccc2c3c(c(=O)oc12)CCCC3 | i | i | i | i | i | nt | nt
COc1ccc(-c2ccc3c(c2)O[C@H](CN(C)C(C)=O)[C@H](C)CN([C@@H](C)CO)S3(=O)=O)cc1 | nt | nt | nt | nt | i | nt | nt
Clc1ccc2nc(-c3ccc(Cl)nc3)[nH]c2c1 | i | i | 36 | i | i | 107 | 82
Cc1ccc(-c2nc(CN3CCCCC3)cc(CN3CCCCC3)c2O)cc1 | i | i | 58.7 | i | nt | 143.6 | 121.8
N#Cc1nc(-c2cccs2)oc1N1CCN(Cc2ccccc2)CC1 | i | i | 51 | i | nt | i | i | GDH-TPI DR=1.8
Cc1cc(=O)oc2cc(NC(=O)C(C)N3C(=O)C4CCCCC4C3=O)ccc12 (stereo unspecified) | i | i | 85 | i | i | 65 | 35
CCN1CCN(c2oc(-c3ccc([N+](=O)[O-])cc3)nc2C#N)CC1 | i | i | i | i | i | nt | nt
CC(C)NC(=O)N(C)C[C@H]1OCCCC[C@@H](C)Oc2ccc(NS(=O)(=O)c3ccccc3)cc2C(=O)N([C@H](C)CO)C[C@@H]1C | nt | nt | nt | nt | i | nt | nt
CN(C)c1ccc(P(=O)(OC2CCCCC2)C(O)c2ccccn2)cc1 (stereo unspecified) | i | i | 68.1 | i | nt | 73.2 | 79.2
COCC#Cc1ccc2c(c1)O[C@H](CN(C)S(=O)(=O)c1ccc(F)cc1)[C@H](C)CN([C@@H](C)CO)S2(=O)=O | nt | nt | nt | nt | i | nt | nt
c1ccc2cc3[nH]c(CN4CCOCC4)nc3cc2c1 | i | i | 103.0 | i | i | i | i
CN(C)CCNC(=O)/C(=C/c1ccc(-c2ccc(Cl)cc2)o1)NC(=O)c1ccccc1 | i | i | i | i | i | nt | nt
COc1ccc2c(C)c(C(=O)N3CC[C@@H](N4CCC(O)CC4)[C@H](O)C3)oc2c1 | i | i | 45 | i | i | 105 | 81
CC(C)NC(=S)N/N=C/c1ccc(N2CCOCC2)cc1 | i | 39.7 | 37.5 | i | i | 120.0 | 88.7
Cc1cc(OC(C)C(=O)NCCCN2CCOCC2)c2c(C)cc(=O)oc2c1 (stereo unspecified) | i | i | 56 | i | i | i | i | GDH-TPI DR=2.7
Cc1ccccc1OCCC(=O)Nc1ccc2c(C)cc(=O)oc2c1 | i | i | 95 | i | i | 183 | 153
Cc1cc(=O)oc2cc(NC(=O)c3cccc(S(C)(=O)=O)c3)ccc12 | i | i | 34 | i | i | 79 | 62
Cc1c(OCc2ccc(C(=O)O)o2)ccc2c3c(c(=O)oc12)CCC3 | i | i | 71.9 | i | i | 27.7 | 24.7
COc1cccc(/C=C/C(=O)OCC(=O)NCCc2ccccc2)c1 | i | i | 28 | i | nt | + | 182
O=C([C@@H]1[C@@H](CO)[C@@H]2Cn3c(ccc(-c4cccnc4)c3=O)[C@H]1N2Cc1cccnc1)N1CCOCC1 | nt | nt | nt | nt | i | nt | nt
CN(C[C@H]1N[C@H](CO)[C@H]1c1ccc(C2=CCCCC2)cc1)S(C)(=O)=O | nt | nt | nt | nt | i | nt | nt
COc1ccccc1Oc1coc2cc(O)ccc2c1=O | i | i | 30.6 | i | i | + | +
C[C@@H]1CCCCO[C@@H](CN(C)C(=O)CCC(F)(F)F)[C@@H](C)CN([C@@H](C)CO)C(=O)c2cc(NS(C)(=O)=O)ccc2O1 | nt | nt | nt | nt | i | nt | nt
